The list is not random: actives were taken first. Their share in the collection is about 7.1%.
MARV entry inh: Marburg virus entry inhibition | Marburg virus pseudotype entry/binding inhibition, cell-based | Potency, µM (series often up to 49.2 µM), usual class: inhibitors | hit rate 6.5% among 18,000 | AID 720532
Lassa entry: inhibitors of Lassa virus binding or entry into cells | hit rate 4.1% among 18,000 | AID 720533 | Potency, µM (doses to about 49.2 µM), hits mostly inhibitors | Lassa virus pseudotyped entry inhibition, cell-based qHTS
Each line names hits and unclear results; the compound was inactive in the other large screens; ! = not confirmed by another sample. The call rests on the fitted dose curve; tested in HEK293 cells.

Cc1ccc2c(=O)c3ccccc3n(CCCN)c2c1C	MARV entry inh 10µM, Lassa entry 10µM!
C[C@H]1CC[C@H]2C(=O)O[C@H](CO)CN2[C@H]1c1ccc(Br)cc1	none (no result: Lassa entry)
COc1cccc(/C=C/C(=O)O)c1C(C)C	none
O=C(c1cccs1)N1C[C@H](n2cc(C3CC3)nn2)[C@H](O)C[C@@H]1c1ccccc1	none
CCCC[C@H]1CN2[C@H](c3ccc(Br)cc3)[C@H](C)CC[C@H]2C(=O)O1	none
CC[N+](CC)(CCCNC1=CC(=O)C(NCCC[N+](CC)(CC)Cc2ccccc2)=CC1=O)Cc1ccccc1	none
COc1ccc(CN2CCCC(c3nc(-c4ccncc4)ncc3-c3ccccc3C)C2)c(OC)c1 (stereo unspecified)	MARV entry inh 3.55µM, Lassa entry 17.8µM
CN1CCN(C2=Nc3ccccc3Oc3ccc(Cl)cc32)CC1	MARV entry inh inconclusive
COCOc1cc(OC)ccc1C(=O)C=Cc1ccc([N+](=O)[O-])cc1	none (no result: Lassa entry)
COc1ccc([C@]23Cc4c(ccc5ccccc45)[C@H](O2)C2=C(CCCC2=O)O3)cc1	none
COc1cc2c(N3CCN(C(=O)Nc4ccc(OC(C)C)cc4)CC3)ncnc2cc1OCCCN1CCCCC1	MARV entry inh 8.9µM, Lassa entry inconclusive
COc1cc(C[C@@H]2NCCc3cc(O)c(O)cc32)cc(OC)c1OC	none
Cc1cccc2c(N=Nc3ccc(S(N)(=O)=O)cc3)c(O)[nH]c12	none
CC(=O)O[C@H]1C[C@@H]2CC[C@@H]3[C@H](CC[C@@]4(C)[C@H]3C[C@H]([N+]3(C)CCCCC3)[C@@H]4OC(C)=O)[C@@]2(C)C[C@@H]1N1CCCCC1	none
CCOC(=O)C1=C(C)NC(C)=C(C(=O)OC)[C@H]1c1cccc([N+](=O)[O-])c1	MARV entry inh inconclusive
CC(C)[C@@]1(NC(=O)[C@@H]2C[C@H]3c4cccc5[nH]cc(c45)C[C@@H]3N(C)C2)O[C@]2(O)[C@H]3CCCN3C(=O)[C@H](Cc3ccccc3)N2C1=O	MARV entry inh inconclusive
C=CCN=C1NC(CCc2ccccc2)C(C(=O)OC)=C(C)N1CC (stereo unspecified)	MARV entry inh inconclusive
CCCCCC(=O)N1C[C@@H](n2cc(COC(=O)c3ccccc3)nn2)[C@H](O)C[C@H]1c1ccccc1	none
C[C@@H]1C[C@@H]([C@H](O)CC2CC(=O)NC(=O)C2)C(=O)[C@@H](C)C1	MARV entry inh 3.2µM, Lassa entry 2.8µM
COC1=C[C@H](C(=O)N2CCCC2)[C@H](C)[C@@H](c2ccccc2)CC1=O	none
O[C@@H](c1cc(C(F)(F)F)nc2c(C(F)(F)F)cccc12)[C@H]1CCCCN1	MARV entry inh 10µM, Lassa entry 28µM
CC(C)[C@H]1c2ccc(F)cc2CC[C@@]1(CCN(C)CCCc1nc2ccccc2[nH]1)OC(=O)C1CC1	MARV entry inh 8.9µM, Lassa entry inconclusive
C=C(C)CCN1C(=O)NC(c2cccc(C(F)(F)F)c2)C(C(=O)OC)=C1C (stereo unspecified)	none
CCCCCCCCCC[n+]1cccc([C@@H]2CCCN2C)c1	MARV entry inh 6.3µM, Lassa entry inconclusive
